# Source: PubChem BioAssay (NCI)
# About 79,000 compounds went through this panel and 15% of them were active in at least one assay; those are over-represented in the sample as a whole. Values without a mark were called inactive. Active and inactive are the calls of the source. No stated cut-off is given here; in the data, active means growth inhibition above about 70%; inactive means the rest.
# What was measured:
# [1] = NCI Yeast Anticancer Drug Screen. Data for the rad50 strain (AID 155);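 further: 0% = growth of vehicle-only cultures of the same strain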; settings: S. cerevisiae rad50 strain growth inhibition, stronger effect = higher value
# Summary of the method: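 Genetically altered yeast (DNA repair pathway); compound treatment; growth inhibition vs vehicle ctrl.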
# [2] = NCI Yeast Anticancer Drug Screen. Data for the mec2-1 strain (AID 157); settings: S. cerevisiae mec2-1 strain, stronger effect = higher value
# Summary of the method: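 Vehicle-treated cultures served as reference for growth inhibition of compound-exposed mec2-1 yeast.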
# [3] = NCI Yeast Anticancer Drug Screen. Data for the sgs1 mgt1 strain (AID 161);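 further: 0% = growth of cultures given vehicle only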; settings: S. cerevisiae sgs1 mgt1 strain, stronger effect = higher value
# Summary of the method: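 Mutant yeast exposed to compound; growth scored against vehicle-only wells.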
# [4] = NCI Yeast Anticancer Drug Screen. Data for the cln2 rad14 strain (AID 165);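 further: 0% = growth equal to vehicle treated cultures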; settings: S. cerevisiae cln2 rad14 strain, stronger effect = higher value
# Summary of the method: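 Each compound was tested on cln2 rad14 yeast. Inhibition of growth was calculated against vehicle-exposed controls.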
# [5] = NCI Yeast Anticancer Drug Screen. Data for the bub3 strain (AID 167); settings: S. cerevisiae bub3 mutant strain, stronger effect = higher value
# Summary of the method: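 Yeast carrying a defined mutation is treated with each compound, and growth is compared with that of vehicle-exposed cells to give inhibition.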
# [6] = NCI Yeast Anticancer Drug Screen. Data for the mlh1 rad18 strain (AID 175); settings: S. cerevisiae mlh1 rad18 strain growth inhibition, stronger effect = higher value
# Summary of the method: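 Vehicle-treated cultures served as the reference for growth inhibition in a yeast strain carrying DNA damage repair alterations exposed to each compound.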
# [7] = at 5.0 µM (retest, dose inferred, filed as 0.5)
# [8] = at 50.0 µM (retest, dose inferred, filed as 5.0)
Compound,"growth inhibition [1, 7]","growth inhibition [1, 8]",growth inhibition ([1]; at 50.0 µM),"growth inhibition [2, 7]","growth inhibition [2, 8]",growth inhibition ([2]; at 50.0 µM),"growth inhibition [3, 7]","growth inhibition [3, 8]",growth inhibition ([3]; at 50.0 µM),"growth inhibition [4, 7]","growth inhibition [4, 8]",growth inhibition ([4]; at 50.0 µM),"growth inhibition [5, 7]","growth inhibition [5, 8]",growth inhibition ([5]; at 50.0 µM),"growth inhibition [6, 7]","growth inhibition [6, 8]",growth inhibition ([6]; at 50.0 µM)
C/C(=N\OS(=O)(=O)O)SC1OC(CO)C(O)C(O)C1O (configuration not stated),3%,-17%,3.1%,-2%,-13%,-4.8%,-1%,11%,-7.4%,-16%,18%,-0.95%,-2%,-3%,-8.15%,6%,-3%,-11%
COc1ccc2c(c1)CN([C@@H](C)[C@H]1CC[C@H]3[C@@H]4CC[C@H]5C[C@@H](O)CC[C@]5(C)[C@H]4CC[C@]13C)CO2,90% (active),99% (active),99% (active),59%,99% (active),99.3% (active),97% (active),100% (active),99.2% (active),95% (active),99% (active),98.2% (active),91% (active),99% (active),98.7% (active),97% (active),99% (active),98.4% (active)
CCCN1CN(C(C(=O)N[C@@H]2C(=O)N3C(C(=O)O)=C(C)CSC23)c2ccccc2)CSC1=S (some centres not stated),-19%,11%,33.7%,-11%,1%,-32.4%,-21%,-10%,-3.25%,-37%,-14%,44%,-10%,-1%,-38.4%,-13%,-12%,1.5%
CCN(CC)C(=S)Nc1ccc(Cl)cc1,-144%,67%,98.5% (active),-50%,49%,97.7% (active),-62%,63%,97.1% (active),-85%,40%,98.5% (active),-65%,45%,95.2% (active),-122%,74% (active),97.4% (active)
Cc1ccccc1NC(=O)c1cc2cc(N=Nc3ccccc3C(=O)O)ccc2oc1=O,7%,81% (active),91.4% (active),-10%,65%,83.5% (active),15%,90% (active),96.5% (active),9%,46%,90.3% (active),7%,78% (active),82.7% (active),8%,49%,96.5% (active)
O=CC(I)=C(c1ccccc1)c1ccccc1,21%,21%,88.8% (active),13%,13%,92.3% (active),9%,9%,86.4% (active),4%,4%,89.8% (active),-2%,-2%,89.5% (active),21%,21%,86.3% (active)
O=C(O)COc1cc(Br)cc(Br)c1-c1ccccc1,2%,36%,65.2%,14%,70% (active),59.5%,-10%,39%,71.2% (active),2%,56%,65%,-3%,46%,29.8%,22%,78% (active),67.7%
C/C(=N/NC(N)=S)C(CN(C)C)C(C1=C(O)c2ccccc2OC1)c1ccccc1 (configuration not stated),8%,8%,68%,2%,2%,52.5%,4%,4%,78.3% (active),-1%,-1%,65.8%,12%,12%,65.2%,0%,0%,66.8%
CCCCCCCCCCCCCCCCCCOP(=O)([O-])OCC[N+](C)(C)C,14%,99% (active),90.5% (active),-2%,99% (active),92% (active),-2%,99% (active),92.5% (active),15%,89% (active),89.5% (active),7%,99% (active),90.3% (active),10%,99% (active),91.6% (active)
C/C(=N/NC(N)=S)C(CN1CCOCC1)C(C1=C(O)c2ccccc2OC1)c1ccccc1 (configuration not stated),26%,26%,75% (active),28%,28%,71.8% (active),24%,24%,80.9% (active),6%,6%,75.4% (active),24%,24%,71% (active),26%,26%,77.7% (active)
O=C1CN(/N=C\c2ccc([N+](=O)[O-])o2)C(=O)N1,11%,48%,56.5%,4%,29%,15.2%,2%,39%,41%,-5%,18%,-8.35%,3%,26%,27.5%,19%,65%,69.8%
CC(=O)OC(OC(C)=O)c1ccc2ccc3cccc4ccc1c2c34,16%,89% (active),63.4%,-1%,78% (active),45.8%,-16%,84% (active),61%,3%,78% (active),45.2%,-17%,85% (active),69%,-3%,89% (active),71.7% (active)
CC(=O)N1c2ccccc2Sc2ccc(C(=O)CCl)cc21,14%,79% (active),95.7% (active),19%,95% (active),95.7% (active),15%,91% (active),93.9% (active),9%,50%,81.2% (active),8%,91% (active),95.8% (active),30%,94% (active),94.7% (active)
CCCCCCCCCCCC(=O)OCC1OC(OC)C(NC(=O)N(CCCl)N=O)C(O)C1O (configuration not stated),39%,39%,79.9% (active),20%,20%,67.5%,21%,21%,90.5% (active),17%,17%,30.5%,13%,13%,77.4% (active),14%,14%,76% (active)
CC(=O)Nc1cc(F)c2c(c1)Cc1ccccc1-2,5%,77% (active),-1.75%,-2%,59%,19.5%,-1%,84% (active),-16.8%,0%,77% (active),89.4% (active),2%,83% (active),90.5% (active),4%,78% (active),-14.2%
CCN(CC)CCNc1ccc(C)c2sc3ccc(OC)cc3c(=O)c12,32%,94% (active),90.7% (active),22%,97% (active),89.2% (active),23%,98% (active),17.2%,16%,87% (active),30.9%,31%,99% (active),1%,32%,98% (active),93% (active)
Cn1c2nc(-[n+]3ccc(-c4ccccc4)cc3)nc-2c([O-])n(C)c1=O,3%,3%,-7.35%,-3%,8%,2.95%,1%,-4%,9.9%,-3%,1%,72.3% (active),-1%,-3%,-2%,-1%,16%,-7.5%
O=C1CC(O)C=C1Nc1ccc(Cl)cc1 (configuration not stated),3%,14%,98.8% (active),-3%,29%,98.2% (active),-6%,4%,98.7% (active),-8%,-8%,98.5% (active),-9%,-22%,97.8% (active),0%,7%,98.5% (active)
CCC(C)COC(=O)c1ccc([N+](=O)[O-])cc1 (configuration not stated),-4%,10%,50%,-4%,2%,16.4%,-1%,7%,72.8% (active),-3%,-9%,-2.15%,-6%,-6%,80.2% (active),-4%,5%,89.3% (active)
